This is an account of results in PubChem BioAssay.

The structures appear in SMILES notation. The source made the active and inactive calls.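 Rule for the calls, unless noted: active = normalized viability below 100% at a tested concentration; inactive = the rest.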

Experiment [1] can be described thus: MELAS cybrid and Rieske KO viability enhancers – cell-based, MELAS cybrids, Rieske KO mouse fibroblasts, CellTiter-Glo, primary screen (AID 1508586;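 active = mean z-score across replicates of 1.96 or higher in either the MELAS or the Rieske mutant cell line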;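 note: z relative to plate mean and SD of compound and empty wells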). As to conditions: low glucose.
The nature of experiment [2]: galactose survival enhancers in mitochondrial complex I cybrids – cell-based, galactose medium, ATP luminescence, primary screen (AID 1645843;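 active = z-score of at least 1.8 in each of two replicates, scored against plate mean and spread of sample wells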;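 note: positive z means more ATP and so rescue of galactose-driven cybrid death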). As to conditions: complex I mutant cybrid cells, 72 h, stronger effect = higher value.
A short description of experiment [3]: drug combination growth inhibition, ovarian cancer – cell-based, oncology-focused library, rucaparib conditional, profiling panel (AID 1508598). As to conditions: patient-derived ovarian cancer cells, CellTiter-Glo viability, 144 h, stronger effect = lower value.
The mark [4] stands for this setting: MELAS cybrid survival, CellTiter-Glo 48 h, stronger effect = higher value.
[5] abbreviates: Rieske KO mouse fibroblast survival, CellTiter-Glo 72 h.

Consider `Cc1ccc(N2CCN(C3CCc4c(c(C(=O)N5CCSCC5)nn4C)C3)CC2)c(C)c1` (stereo unspecified), for which the z-score was -0.0351 (inactive) in experiment [1] (setting [4]), -0.612 in experiment [1] (setting [5]) and 0.195 (inactive) in experiment [2].

In the case of `COc1ccc(C[C@@H]2NC(=O)[C@H]3CN(C(=O)Oc4ccc(Cl)cc4)CCN3C2=O)cc1`, the z-score in experiment [1] (setting [4]) is -0.205 (inactive); in experiment [1] (setting [5]) it was 0.551; in experiment [2] it was -1.58 (inactive).

As to `Cc1nc(CN(C)C2CCc3c(c(C(=O)N(C)C)nn3CC3CCCCC3)C2)cs1` (stereo unspecified), the z-score was -0.264 (inactive) in experiment [1] (setting [4]), -0.141 in experiment [1] (setting [5]) and 0.725 (inactive) in experiment [2].

As to `CC(C)C[C@H]1C(=O)N2CCN(Cc3cccc4ncccc34)C[C@@H]2C(=O)N1C`, the z-score is -0.521 (inactive) in experiment [1] (setting [4]), -0.107 in experiment [1] (setting [5]) and -0.23 (inactive) in experiment [2].

For `C[C@H](O)[C@H]1NC(=O)[C@@H]2C[C@H](NC(=O)Nc3cccc(F)c3)CN2C1=O`, the z-score is 0.0941 (inactive) in experiment [1] (setting [4]), 0.103 in experiment [1] (setting [5]) and -0.26 (inactive) in experiment [2].

As for `O=C(NCCN1CCOCC1)c1cc(-c2ccccc2)cc(S(=O)(=O)N2CCSCC2)c1`, the z-score was -0.0926 (inactive) in experiment [1] (setting [4]), -0.421 in experiment [1] (setting [5]) and 1.53 (inactive) in experiment [2].

Consider `CC(C)Cn1nc(C(=O)N2CCCC2)c2c1CCC(NCCc1cccs1)C2` (stereo unspecified), for which the values for the z-score in experiment [1] (setting [4]), in experiment [1] (setting [5]) and in experiment [2] were -0.0921 (inactive), -0.284 and 0.555 (inactive), respectively.

Take `COC1CN(C(=O)Cn2nc(-c3ccccc3)c3ccccc3c2=O)CC(=O)N(Cc2ccccc2)C1` (stereo unspecified): the z-score was -0.199 (inactive) in experiment [1] (setting [4]), 0.0204 in experiment [1] (setting [5]) and 1.58 (inactive) in experiment [2].

On to `O=C([C@@H]1C[C@H](CN2CCOCC2)CN(Cc2ccc3ccccc3c2)C1)N1CCCC1`, for which the z-score in experiment [1] (setting [4]) is 1.59 (inactive); in experiment [1] (setting [5]), -0.119; in experiment [2], -0.585 (inactive).

For `COCCn1c(C(=O)OC)c(NC(=O)Cc2ccccc2)c2cc(NC(C)CCO)cnc21` (stereo unspecified), the z-score in experiment [1] (setting [4]) was -0.113 (inactive); in experiment [1] (setting [5]) it was 0.262; in experiment [2], -0.97 (inactive).

Consider `CC(C)CNc1cc(C(=O)NC2Cc3ccccc3C2)cc(S(=O)(=O)NC(C)C)c1`, for which the results for the z-score in experiment [1] (setting [4]), in experiment [1] (setting [5]) and in experiment [2] were 0.0668 (inactive), -0.0556 and -1.6 (inactive), respectively.

Turning to `Cc1nnc(CN(C)C(=O)c2cc(-c3ccc(C)s3)cc(S(=O)(=O)N3CCOCC3)c2)o1`, the z-score was -0.234 (inactive) in experiment [1] (setting [4]), -0.11 in experiment [1] (setting [5]) and 0.29 (inactive) in experiment [2].

For `CCN1C(=O)N(CC(N)=O)C(=O)C12CCN(CC(C)Cc1ccc3c(c1)OCO3)CC2` (stereo unspecified), the z-score in experiment [1] (setting [4]) was 0.0615 (inactive); in experiment [1] (setting [5]), -0.343; in experiment [2], 1.17 (inactive).

Consider `Cc1csc(-c2cc(C(=O)N(C)C3CCN(C)CC3)cc(S(=O)(=O)N3CCOCC3)c2)c1`, for which the z-score is -0.654 (inactive) in experiment [1] (setting [4]), -0.32 in experiment [1] (setting [5]) and 0.47 (inactive) in experiment [2].

With `Cc1ccc(S(=O)(=O)N2CCN3C(=O)[C@H](Cc4ccc(Cl)cc4)NC(=O)[C@H]3C2)cc1`, the z-score in experiment [1] (setting [4]) is 1.43 (inactive); in experiment [1] (setting [5]), -0.392; in experiment [2] it was -0.845 (inactive).

For `CCOC(=O)N1CCC(NC2CCc3c(c(C(=O)N(C)C)nn3Cc3ccccc3)C2)CC1` (stereo unspecified), the z-score was -0.0814 (inactive) in experiment [1] (setting [4]), 0.468 in experiment [1] (setting [5]) and -0.835 (inactive) in experiment [2].

On to `COc1ccc(CCn2nc(C(=O)N(C)C)c3c2CCN(C(=O)c2csc4c2CCCC4)C3)cc1`, for which the figures for the z-score in experiment [1] (setting [4]), in experiment [1] (setting [5]) and in experiment [2] were -0.0604 (inactive), -0.104 and 1.47 (inactive), respectively.

Turning to `C[C@@H](O)[C@@H]1NC(=O)[C@@H]2C[C@H](NCc3cc4ccccc4s3)CN2C1=O`, the values for the z-score in experiment [1] (setting [4]), in experiment [1] (setting [5]) and in experiment [2] were -0.64 (inactive), -0.73 and -0.615 (inactive), respectively.

As for `COC(=O)c1c(NC(=O)CCc2ccccc2)c2cc(NC(C)C(C)(C)O)cnc2n1C` (stereo unspecified), the z-score is -1.19 (inactive) in experiment [1] (setting [4]), -0.398 in experiment [1] (setting [5]) and -0.305 (inactive) in experiment [2].

For `COc1ccc(CCNC2CCc3c(c(C(=O)N(C)C)nn3CC3CCCCC3)C2)cc1` (stereo unspecified), the values for the z-score in experiment [1] (setting [4]), in experiment [1] (setting [5]) and in experiment [2] were -0.342 (inactive), 0.349 and -1.19 (inactive), respectively.

With `O=C(NCCn1cncn1)c1cc(-c2ccccc2)cc(S(=O)(=O)N2CCSCC2)c1`, the z-score is -0.182 (inactive) in experiment [1] (setting [4]), 0.272 in experiment [1] (setting [5]) and 1.56 (inactive) in experiment [2].

Regarding `COc1ccccc1CNC1CCc2c(c(C(=O)N3CCc4ccccc4C3)nn2C)C1` (stereo unspecified), the figures for the z-score in experiment [1] (setting [4]), in experiment [1] (setting [5]) and in experiment [2] were -0.107 (inactive), -0.0135 and 0.07 (inactive), respectively.

As to `CCOC(=O)c1nn(CCC(F)(F)F)c2c1CN(C(=O)c1ccco1)CC2`, the z-score in experiment [1] (setting [4]) was -0.696 (inactive); in experiment [1] (setting [5]), -0.531; in experiment [2], -0.32 (inactive).

Turning to `CCOC(=O)N1CCC(N2CCc3c(cc(-c4cccc(OC)c4OC)c(=O)n3CC3CC3)C2)CC1`, the z-score in experiment [1] (setting [4]) is -0.362 (inactive); in experiment [1] (setting [5]), -0.0606; in experiment [2], -0.36 (inactive).

With `COC(=O)CCN1CC(OCc2ccncc2)CN(C(=O)c2csc(SC)n2)CC1=O` (stereo unspecified), the z-score in experiment [1] (setting [4]) is -0.62 (inactive); in experiment [1] (setting [5]), -0.661; in experiment [2], 0.42 (inactive).

On to `COc1cc(CN2CCc3c(cc(-c4cccc(F)c4)c(=O)n3CCn3ccc(C)n3)C2)ccc1O`, for which the values for the z-score in experiment [1] (setting [4]), in experiment [1] (setting [5]) and in experiment [2] were 0.37 (inactive), 0.944 and -0.15 (inactive), respectively.

In the case of `COCCN1C(=O)N(C)C(=O)C12CCN(Cc1cnc(-c3ccccc3)s1)CC2`, the values for the z-score in experiment [1] (setting [4]), in experiment [1] (setting [5]) and in experiment [2] were -0.0934 (inactive), -0.895 and -0.285 (inactive), respectively.

Take `Cn1nc(C(=O)N2CCCCC2)c2c1CCC(NCC1(c3ccccc3)CCOCC1)C2` (stereo unspecified): the z-score is 0.135 (inactive) in experiment [1] (setting [4]), 0.153 in experiment [1] (setting [5]) and -0.59 (inactive) in experiment [2].

Regarding `c1ccc(Cn2c(-c3ccc(OC[C@H](C4CCNCC4)n4c(-c5ccccc5)nc5ccccc54)cc3)nc3ccccc32)cc1`, the viability in experiment [3] (at 0.000305 µM, OCI-C5x cells, with rucaparib 10 µM, 100% = cells with rucaparib alone) was 117% (inactive); in experiment [3] (at 0.000305 µM, OCI-C5x cells, without rucaparib), 110% (inactive); in experiment [3] (at 0.000305 µM, OCI-P5x cells, with rucaparib 20 µM, 100% = cells with rucaparib alone), 90.3% (active); in experiment [3] (at 0.000305 µM, OCI-P5x cells, without rucaparib) it was 96.7% (active); in experiment [3] (at 0.00122 µM, OCI-C5x cells, with rucaparib 10 µM, 100% = cells with rucaparib alone) it was 123% (inactive); in experiment [3] (at 0.00122 µM, OCI-C5x cells, without rucaparib), 125% (inactive). Besides, the viability is 98.1% (active) in experiment [3] (at 0.00122 µM, OCI-P5x cells, with rucaparib 20 µM, 100% = cells with rucaparib alone); 99.5% (active) in experiment [3] (at 0.00122 µM, OCI-P5x cells, without rucaparib); 125% (inactive) in experiment [3] (at 0.00488 µM, OCI-C5x cells, with rucaparib 10 µM, 100% = cells with rucaparib alone); 126% (inactive) in experiment [3] (at 0.00488 µM, OCI-C5x cells, without rucaparib); 99.2% (active) in experiment [3] (at 0.00488 µM, OCI-P5x cells, with rucaparib 20 µM, 100% = cells with rucaparib alone); 101% (inactive) in experiment [3] (at 0.00488 µM, OCI-P5x cells, without rucaparib). Also, the viability in experiment [3] (at 0.0195 µM, OCI-C5x cells, with rucaparib 10 µM, 100% = cells with rucaparib alone) was 121% (inactive); in experiment [3] (at 0.0195 µM, OCI-C5x cells, without rucaparib), 107% (inactive); in experiment [3] (at 0.0195 µM, OCI-P5x cells, with rucaparib 20 µM, 100% = cells with rucaparib alone), 96.1% (active); in experiment [3] (at 0.0195 µM, OCI-P5x cells, without rucaparib), 106% (inactive); in experiment [3] (at 0.0781 µM, OCI-C5x cells, with rucaparib 10 µM, 100% = cells with rucaparib alone) it was 110% (inactive); in experiment [3] (at 0.0781 µM, OCI-C5x cells, without rucaparib), 117% (inactive). The viability in experiment [3] (at 0.0781 µM, OCI-P5x cells, with rucaparib 20 µM, 100% = cells with rucaparib alone) was 95.8% (active); in experiment [3] (at 0.0781 µM, OCI-P5x cells, without rucaparib), 105% (inactive); in experiment [3] (at 0.313 µM, OCI-C5x cells, with rucaparib 10 µM, 100% = cells with rucaparib alone), 118% (inactive); in experiment [3] (at 0.313 µM, OCI-C5x cells, without rucaparib) it was 120% (inactive); in experiment [3] (at 0.313 µM, OCI-P5x cells, with rucaparib 20 µM, 100% = cells with rucaparib alone), 105% (inactive); in experiment [3] (at 0.313 µM, OCI-P5x cells, without rucaparib), 109% (inactive). Besides, the viability in experiment [3] (at 1.25 µM, OCI-C5x cells, with rucaparib 10 µM, 100% = cells with rucaparib alone) was 130% (inactive); in experiment [3] (at 1.25 µM, OCI-C5x cells, without rucaparib), 131% (inactive); in experiment [3] (at 1.25 µM, OCI-P5x cells, with rucaparib 20 µM, 100% = cells with rucaparib alone) it was 33.8% (active); in experiment [3] (at 1.25 µM, OCI-P5x cells, without rucaparib), 102% (inactive); in experiment [3] (at 5 µM, OCI-C5x cells, with rucaparib 10 µM, 100% = cells with rucaparib alone), 1.56% (active); in experiment [3] (at 5 µM, OCI-C5x cells, without rucaparib), 3.14% (active). The viability in experiment [3] (at 5 µM, OCI-P5x cells, with rucaparib 20 µM, 100% = cells with rucaparib alone) was 1.07% (active); in experiment [3] (at 5 µM, OCI-P5x cells, without rucaparib) it was 1.44% (active).
